# Compound activity deposited in PubChem BioAssay by National Center for Advancing Translational Sciences (NCATS).
# The list is not random: actives were taken first. Their share in the collection is about 2.4%.
# AmpC det inh = Promiscuous and Specific Inhibitors of AmpC Beta-Lactamase (assay with detergent) | P00811 | purified AmpC, nitrocefin hydrolysis with detergent | Potency, µM (top dose mostly 28.7 µM) | actives 0.09% (n = 71,000) | AID 584, 2007; active = well fitted curve in the direction sought with a large enough effect; inconclusive = small, poorly fitted or top-dose-only effect
# Target sequence (P00811 whole entry, looked up): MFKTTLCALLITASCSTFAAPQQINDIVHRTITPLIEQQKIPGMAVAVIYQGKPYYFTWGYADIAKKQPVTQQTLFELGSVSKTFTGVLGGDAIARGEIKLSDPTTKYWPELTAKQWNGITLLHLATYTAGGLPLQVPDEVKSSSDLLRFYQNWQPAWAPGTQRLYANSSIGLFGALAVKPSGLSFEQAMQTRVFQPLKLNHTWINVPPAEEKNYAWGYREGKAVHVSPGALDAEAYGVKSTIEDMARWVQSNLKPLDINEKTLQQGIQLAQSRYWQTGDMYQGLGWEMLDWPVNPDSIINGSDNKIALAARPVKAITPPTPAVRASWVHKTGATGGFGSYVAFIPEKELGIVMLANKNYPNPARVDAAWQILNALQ
#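 E. coli AmpC (5.3 nM) in 20 mM phosphate pH 7.0 with 0.01% Triton X-100, preincubated 15 min RT with compound; nitrocefin (2 uL of 800 uM stock) hydrolysis followed by 480 nm absorbance every 20 s over 4 min.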
# Anthrax LT inh = qHTS Assay for Anthrax Lethal Toxin Internalization. Potency, µM (series often up to 40 µM), actives largely listed as inhibitors. actives 0.67% (n = 70,000). Cells, anthrax lethal toxin internalization, FRET ratio (460/530); also: nearly all actives have a fitted effect of over 50% in size
# AmpC nodet inh = Promiscuous and Specific Inhibitors of AmpC Beta-Lactamase (assay without detergent); P00811; AmpC nitrocefin hydrolysis, absorbance 480 nm, no detergent; Potency, µM (highest dose often 28.7 µM); actives 1.8% (n = 71,000)
#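 AmpC, 20 mM phosphate pH 7.0; 15 min cpd preinc, RT; start with nitrocefin (800 uM stock); A480 kinetic read, 20 s intervals, 4 min. No-enzyme wells = negative control.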
# Prx2 Sm inh = Schistosoma Mansoni Peroxiredoxins (Prx2). Schistosoma mansoni peroxiredoxin 2 (Prx2). AID 448, 2006. Potency, µM. S. mansoni Prx2 activity coupled to TGR/GSH (TGR is thioredoxin glutathione reductase), NADPH fluorescence loss, qHTS. actives 0.07% (n = 65,000)
#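 Purified S. mansoni TGR and Prx2 in pH 7.4 phosphate buffer with EDTA and Tween-20 were preincubated with compounds for 15 min. Further NADPH/GSH was added, then a 2.5 mM H2O2 aliquot initiated turnover, followed kinetically by NADPH fluorescence.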
# A number is an active result; 0 = inactive; ? = inconclusive; - = not tested or not shown; ! = repeats disagree; [ ] = another dose, or the depositor's remark. Unless noted, calls follow the shape of the full dose curve.
SMILES,AmpC det inh,Anthrax LT inh,AmpC nodet inh,Prx2 Sm inh
CC(C)Cc1cc(C(=O)Nc2cc(Cl)ccc2Cl)no1,0,0,3.98µM[single pt active],0
COCCn1c(=O)c(-c2ccc(Cl)cc2)nc2cnc(N3CCNCC3)nc21,0,?,0,0
c1cc(CN2CCCCC2)cc(OCCCNc2nc3ccccc3s2)c1,0,25µM!,0,0
O=[N+]([O-])c1cccc(C(F)(F)F)c1,0,0,0,-
CN(C)Cc1c[nH]c2ccccc12,0,?,0,0
CC(C)N(Cc1nc2ccccc2[nH]1)C(C)C,0,0,3.98µM[single pt active],0
CCc1cccc(OCC(=O)Nc2ccc(S(=O)(=O)Nc3onc(C)c3C)cc2)c1,0,0,4µM[single pt active],0
Nc1ncnc2nc[nH]c12.Nc1ncnc2nc[nH]c12.[Cl][Pt]([Cl])([Cl])[Cl],0[5.75 µM],0[8 µM],0[5.75 µM],0
CNc1ncnc2c1ncn2[C@@H]1O[C@@H](CO)[C@H](O)[C@@H]1O,0,0,0,0
CCC(C)SCc1nc2ccccc2[nH]1 (centres undefined),0,0,0,-
Cc1nc2cncnc2n(Cc2ccccc2)c1=O,0,0,0,0
Clc1ccccc1-c1nc(Nc2ccncc2)c2ccccc2n1,0,?,0,0
COc1ccc(CCNC(=O)CSc2nc(N)c(C#N)c(-c3cccs3)c2C#N)cc1OC,0,?,0,0
O=C(CCCN1CCC2(CC1)C(=O)N(CCc1ccc(N=C=S)cc1)CN2c1ccccc1)c1ccc(F)cc1,0,?,0,0
COc1ccccc1S(=O)(=O)Cc1ccc(C(=O)N2CCN(c3ccccc3)CC2)o1,0,0,0,0
O=c1c2c([nH]c3ccc(Br)cc13)CCCC2,0,0,0,0
CCCn1c(NCc2cc(C)ccc2O)nc2ccccc21,0,0,0,-
N#Cc1c(NC(=O)COC(=O)C2CC3C=CC2C3)oc(-c2ccccc2)c1-c1ccccc1 (centres undefined),0,?,10µM,0
O=C1Cc2c([nH]c3ccc(Br)cc23)-c2ccccc2N1,0,0,15.8µM!,0
Oc1ccc2cc(SSc3ccc4cc(O)ccc4c3)ccc2c1,0,?,15.8µM,-
CSc1nc(-c2ccco2)nn1C(=O)c1ccc(C)cc1,0,?,4µM[single pt active],0
Nc1nc(-c2ccco2)nn1C(=O)CCc1ccccc1,0,0,0,0
COc1ccc2c(c1)CCc1c(C(=O)Nc3cc(C)n(Cc4ccc(Cl)cc4)n3)noc1-2,0,0,7.94µM,0
Cc1noc(NS(=O)(=O)c2ccc(NC(=O)COc3ccc(Cl)cc3Cl)cc2)c1C,0,?,6.3µM,-
C[C@@]12CC[C@H]3[C@@H](CC[C@@H]4C[C@H](O)CC[C@]43C)[C@H]1CC[C@H]2O,0,0,0,0
SMILES,AmpC det inh,Anthrax LT inh,AmpC nodet inh,Prx2 Sm inh
COc1ccccc1N1CCN(c2cc(=O)n(-c3ccc(Br)cc3)c(=O)[nH]2)CC1,0,0,15.8µM[single pt active],0
CCOC(=O)c1cnc2c(C#N)c(C)nn2c1-c1ccccc1,0,0,3.98µM[single pt active],-
COc1ccc2c(c1)CCc1c(C(=O)NCCc3ccc(OC)c(OC)c3)noc1-2,0,0,0,?
Cc1ccccc1NC(=O)CSc1nc(N)c(C#N)c(-c2cccs2)c1C#N,0,0,10µM,0
C=C(C)c1cccc(C(C)(C)NC(=O)N2CCN(c3ccccn3)CC2)c1,0,0,3.98µM[single pt active],0
Cn1nc(-c2ccc(Cl)cc2)c2cc(C(=O)N3CCCC3)sc21,0,?,0,0
COc1c2ccoc2nc2c(OC)c(OC[C@H](O)C(C)(C)O)ccc12,0,12.6µM!,0,0
Clc1ccc([C@@H](c2ccccc2Cl)C(Cl)Cl)cc1,0,?,0,0
Cc1cc(N=Cc2c(O)n(-c3ccc4c(c3)OCO4)c(=O)c3ccccc23)ccn1,0,7.94µM,0,0
CCOC(=O)c1cnc2c(C#N)c(C)nn2c1C,0,0,0,0
C/C(=C\C(=O)c1ccc(C)cc1)Nc1cccc(O)c1,0,10µM,0,-
CCCN(CCC)CCCNC(=O)c1cc2cc3ccc(OC)cc3nc2o1,0,?,0,0
CN(C)c1cc(NC(=O)CN2CCOCC2)c2ccccc2n1,0,0,3.98µM[single pt active],0
Cc1nn(Cc2nc(-c3cccs3)no2)c(C)c1Br,0,0,2.51µM[single pt active],0
O=c1c(O)c(-c2ccc(O)cc2)oc2ccc(O)cc12,0,0,15.8µM[single pt active],0
CC1=NCCc2c1[nH]c1cc(O)ccc21,0,?,13µM!,0
N#Cc1nc(-c2ccccc2F)oc1N1CCCC1,0,0,0,0
O=C(Cn1c(=O)oc2ccccc21)N1CCN(c2ccc(N3CCOCC3)nn2)CC1,0,0,2.51µM[single pt active],0
O=C(Nc1nccs1)C1CCCN(S(=O)(=O)c2cccnc2)C1 (centres undefined),0,0,3.98µM[single pt active],0
O=C(CCCC1=NS(=O)(=O)c2ccccc2N1)N1CCN(c2ccc(Cl)cc2)CC1,0,?,3.98µM[single pt active],0
CC(=O)Nc1cccc(N)c1,0,0,0,-
CC(C)Cc1cc(C(=O)NCCN2CCOCC2)no1,0,0,3.98µM[single pt active],0
O=C(Cn1ncc2c(=O)oc3ccccc3c21)NCC1CCCO1 (centres undefined),0,0,3.98µM[single pt active],0
CCN1C(=O)N[C@@H](c2ccccc2)C1=O,0,-,0,0
COc1cccc(CNc2nc3ccccc3n2CCN2CCCCC2)c1,0,0,0,0
SMILES,AmpC det inh,Anthrax LT inh,AmpC nodet inh,Prx2 Sm inh
O=C1[C@@H]2C=CC=CC2=NC(=S)N1CCN1CCC(=C(c2ccc(F)cc2)c2ccc(F)cc2)CC1,0,0,6.31µM,0
CCC(Sc1nccn1C)C(=O)Nc1cccc2ccccc12 (centres undefined),0,0,0,0
CC1(C)[C@@H](O)CC[C@@]2(C)[C@H]1CC[C@]1(C)[C@H]2C(=O)C=C2[C@@H]3C[C@@](C)(C(=O)O)CC[C@]3(C)CC[C@@]21C,0,?,0,0
O=C(CCCCn1c(=O)[nH]c2ccccc2c1=O)N1CCN(c2cccc(C(F)(F)F)c2)CC1,0,?,0,0
Cc1cc(NC(=O)C2COc3ccccc3O2)no1 (centres undefined),0,0,4µM[single pt active],0
COc1ccc(NC(=O)c2nnn(Cc3cccc(F)c3)c2N)c(OC)c1,0,0,2.5µM[single pt active],0
CCCCN(CC)CCNC(=O)c1cc2c(=O)n(C)c3ccccc3c2n1C,0,5.01µM,3.98µM[single pt active],0
COc1ccc(CNC(=O)Cn2nc(C(F)(F)F)c3c2CCC3)cc1,0,0,0,0
CC1(C)S[C@@H]2[C@H](NC(=O)[C@@H](NC(=O)N3CCNC3=O)c3ccccc3)C(=O)N2[C@H]1C(=O)O,7.9µM,0[3.58 µM],5µM,0
CCOc1ccc(Cn2nnc(C(=O)NCCc3ccccc3)c2N)cc1,0,0,4µM[single pt active],0
C#CCN[C@@H](C)Cc1ccccc1,0,0,0,0
